Among the data in PubChem BioAssay (NCI) are growth values, retold here.

Compounds without any hit were thinned out: in the full panel of roughly 83,000, 20% have a hit.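 Single-concentration screen, 48 h exposure, 96-well plates. Endpoint: percent growth. Below 10 = active.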 Active and inactive are the calls of the source.

One test relates to A498 renal. In words: NCI-60 one-dose screen, 48 h (100 = growth as untreated, 0 = no growth, -100 = all killed). The note with it: 10 µM unless noted.
With `Oc1ccccc1-c1nnc(SCc2ccc(O)c3ncccc23)o1`, the growth was 81.7% (inactive).

Consider `COc1cc(/C=C2\SC(=O)NC2=O)ccc1OCC(=O)Nc1ccc(C(=O)/C=C/c2cc3ccccc3nc2Cl)cc1`, for which the growth is 111% (inactive).

For `Oc1ccc(-c2nnc(SCc3ccc(O)c4ncccc34)o2)cc1`, the growth is -8.21% (active).

Regarding `O=c1[nH]c2cc(Cl)ccc2n1C1CCN(c2ccc3nnc(Cl)n3n2)CC1`, the growth was 61.5% (inactive).

As to `COc1ccc(N2CCN(C(=O)CSc3ccc(-c4nc5cc(C)c(C)cc5[nH]4)cn3)CC2)cc1`, the growth was 90.9% (inactive).

As to `Oc1ccc(CSc2nnc(-c3ccncc3)o2)c2cccnc12`, the growth is 9.33% (active).

As to `O=C(COc1ccc(/C=C2\SC(=O)NC2=O)cc1)Nc1ccc(C(=O)/C=C/c2cc3ccccc3nc2Cl)cc1`, the growth is 80.7% (inactive).

`Cn1cc(-c2nn3cc(-c4cccnc4)nc3s2)c2cc(F)ccc21`: the growth is 103% (inactive).

As for `O=C1[C@H]2Cc3c([nH]c4ccccc34)[C@@H](c3ccc(Cl)cc3)N2C(=O)CN1C1CCN(Cc2c(Cl)cccc2Cl)CC1`, the growth is 111% (inactive).

In the case of `O=C1[C@H]2Cc3c([nH]c4ccccc34)[C@@H](c3c(Cl)cccc3Cl)N2C(=O)CN1C1CCN(Cc2ccccc2)CC1`, the growth is 102% (inactive).

Consider `CC1=C2C(=C[C@@](C)(COS(N)(=O)=O)[C@@H]2O)C(=O)[C@](C)(O)C12CC2`, for which the growth is 55.7% (inactive).

As to `NC(=S)N/N=C(/C=C/c1cn(-c2ccccc2)nc1-c1ccc(Cl)cc1)c1cc2ccccc2oc1=O`, the growth is 69.3% (inactive).

Consider `O=C(/C=C1\C=CN(CCCCO)c2ccccc21)n1ccc2ccccc21`, for which the growth was 117% (inactive).

For `Oc1ccc(CSc2nnc(-c3ccccc3)o2)c2cccnc12`, the growth was 70.7% (inactive).

Turning to `CS(=O)(=O)c1ccc2c(c1)c1c(n2S(=O)(=O)c2ccc(Cl)cc2)CCCC1`, the growth was -11.2% (active).

Regarding `C=C(C)C(=O)O[C@H]1C[C@@]2(C)OC(=CC2=O)[C@H](C)[C@H](O)[C@H]2OC(=O)C(=C)[C@@H]21`, the growth was 131% (inactive).

`CCNC(=NCCCN(C)C)N/C(N)=N/c1nc2ccccc2s1`: the growth is 111% (inactive).

Turning to `N/C(=N\c1nc2ccc([N+](=O)[O-])cc2s1)C(Cl)(Cl)Cl`, the growth is 32.6% (inactive).

`CS(=O)c1nccc(-c2c(-c3ccc(F)c(OCCc4ccc(F)cc4)c3)nc3sccn23)n1` (stereo not drawn): the growth is 82.2% (inactive).

The test system of another test is CCRF-CEM leukemia. Described as above. Conditions: 10 µM unless noted.
For the compound `Cc1ccc(NC(=O)N[C@@H](Cc2cc(F)cc(F)c2)C(=O)NC2C(=O)N3CCC[C@H]3C(=O)N3CCCC[C@H]3C(=O)N[C@@H](C)C(=O)N3C[C@H](C)C[C@H]3C(=O)O[C@H]2C)c(F)c1` (stereo partly drawn), the growth is 34.2% (inactive).

As for `COc1ccc(/C=C/C(=O)c2nnn(-c3ccc(C(=O)O)cc3)c2C)cc1OC`, the growth is 87.7% (inactive).

Take `O=C(Nc1cc(F)cc2cccnc12)c1cnc(N2CCOCC2)cn1`: the growth is 28.6% (inactive).

`Oc1ccccc1-c1nnc(SCc2ccc(O)c3ncccc23)o1`: the growth is 28.1% (inactive).

For the compound `COc1cc(/C=C2\SC(=O)NC2=O)ccc1OCC(=O)Nc1ccc(C(=O)/C=C/c2cc3ccccc3nc2Cl)cc1`, the growth was 57.2% (inactive).

Take `Nc1nc(-c2cccc([N+](=O)[O-])c2)c(N=Nc2ccccc2Cl)s1`: the growth is 66.8% (inactive).

Take `Oc1ccc(-c2nnc(SCc3ccc(O)c4ncccc34)o2)cc1`: the growth is 12.1% (inactive).

For `C[C@H]1[C@H](C)CC[C@]2(COC(=O)c3cccnc3)CC[C@]3(C)C(=CC[C@@H]4[C@@]5(C)CCCNC(C)(C)[C@@H]5CC[C@]43C)[C@H]12`, the growth was 50.1% (inactive).

Take `O=c1[nH]c2cc(Cl)ccc2n1C1CCN(c2ccc3nnc(Cl)n3n2)CC1`: the growth was 89% (inactive).

As for `COc1ccc(N2CCN(C(=O)CSc3ccc(-c4nc5cc(C)c(C)cc5[nH]4)cn3)CC2)cc1`, the growth was 18.4% (inactive).

With `Cc1cc(F)cc(NS(=O)(=O)c2ccc(-c3cnc(C4CC4)o3)cc2)c1`, the growth was 20.8% (inactive).

For `Oc1ccc(CSc2nnc(-c3ccncc3)o2)c2cccnc12`, the growth is 26% (inactive).

For the compound `O=C(COc1ccc(/C=C2\SC(=O)NC2=O)cc1)Nc1ccc(C(=O)/C=C/c2cc3ccccc3nc2Cl)cc1`, the growth is 35.4% (inactive).

Turning to `O=C(Nc1cccc(Cl)c1)Nc1nc2ccc([N+](=O)[O-])cc2s1`, the growth is 9.48% (active).

In the case of `Cn1cc(-c2nn3cc(-c4cccnc4)nc3s2)c2cc(F)ccc21`, the growth was 89.2% (inactive).

As to `COc1ccc(CCN2C(=O)/C(=C/c3nc(CO)cs3)SC2=S)cc1`, the growth was 67.6% (inactive).

For the compound `C/C(=N\NC(=S)Nc1ccc(Br)cc1)c1cc2ccccc2oc1=O`, the growth was 12.5% (inactive).

As to `O=C1[C@H]2Cc3c([nH]c4ccccc34)[C@@H](c3ccc(Cl)cc3)N2C(=O)CN1C1CCN(Cc2c(Cl)cccc2Cl)CC1`, the growth is 65.8% (inactive).

As to `O=C1[C@H]2Cc3c([nH]c4ccccc34)[C@@H](c3c(Cl)cccc3Cl)N2C(=O)CN1C1CCN(Cc2ccccc2)CC1`, the growth was 21.7% (inactive).

With `Oc1ccccc1-c1nnc(SCc2ccc(O)c3ncccc23)n1-c1ccccc1`, the growth is 7.6% (active).

`CC1=C2C(=C[C@@](C)(COS(N)(=O)=O)[C@@H]2O)C(=O)[C@](C)(O)C12CC2`: the growth is 98.2% (inactive).

Consider `CC1(COc2ccc3ncc(C#Cc4cncc(C(=O)Nc5cc(C(C)(C)C)on5)c4)n3n2)COC1`, for which the growth was 39.5% (inactive).

For `NC(=S)N/N=C(/C=C/c1cn(-c2ccccc2)nc1-c1ccc(Cl)cc1)c1cc2ccccc2oc1=O`, the growth was 8.22% (active).

For `O=C(/C=C1\C=CN(CCCCO)c2ccccc21)n1ccc2ccccc21`, the growth is 102% (inactive).

Regarding `Cc1cc(NS(=O)(=O)c2ccc(-c3cnc(C4CC4)o3)cc2)ccc1I`, the growth was 19.1% (inactive).

As to `Oc1ccc(CSc2nnc(-c3ccccc3)o2)c2cccnc12`, the growth is 10% (inactive).

`CS(=O)(=O)c1ccc2c(c1)c1c(n2S(=O)(=O)c2ccc(Cl)cc2)CCCC1`: the growth is 27.3% (inactive).

As for `CN(C)C(=O)c1ccccc1-n1cnc2ccccc2c1=O`, the growth was 97.4% (inactive).

With `C=C(C)C(=O)O[C@H]1C[C@@]2(C)OC(=CC2=O)[C@H](C)[C@H](O)[C@H]2OC(=O)C(=C)[C@@H]21`, the growth was 7.85% (active).

`O=C(Nc1cc(Cl)cc(Cl)c1)Nc1nc2ccc([N+](=O)[O-])cc2s1`: the growth was 10.3% (inactive).

On to `C#C[C@]1(O)CC[C@H]2[C@@H]3CC=C4c5sc(Nc6ccc(OC)nc6)nc5CC[C@]4(C)[C@H]3CC[C@@]21C`, for which the growth was 8.55% (active).

Consider `CCOc1ccc2nc(NC(=O)Nc3ccccc3C)sc2c1`, for which the growth was 47.7% (inactive).

Take `CN(c1ccc(Br)cc1)S(=O)(=O)c1ccc(-c2cnc(C3CC3)o2)cc1`: the growth is 18% (inactive).

For `CCNC(=NCCCN(C)C)N/C(N)=N/c1nc2ccccc2s1`, the growth is 82.3% (inactive).

As for `Cc1cc(Cl)cc(NS(=O)(=O)c2ccc(-c3cnc(C4CC4)o3)cc2)c1`, the growth was 18.6% (inactive).

With `N/C(=N\c1nc2ccc([N+](=O)[O-])cc2s1)C(Cl)(Cl)Cl`, the growth is 77.4% (inactive).

`CS(=O)c1nccc(-c2c(-c3ccc(F)c(OCCc4ccc(F)cc4)c3)nc3sccn23)n1` (stereo not drawn): the growth was 14.5% (inactive).

With `CN(c1ccc(F)cc1)S(=O)(=O)c1ccc(-c2cnc(C3CC3)o2)cc1`, the growth is 16.4% (inactive).

For `Cc1cn(-c2cc(NC(=O)c3cncc(C#Cc4cnc5ccc(OCCCS(C)(=O)=O)nn45)c3)cc(C(F)(F)F)c2)cn1`, the growth was 6.72% (active).
